# Measured values published in PubChem BioAssay (Tox21).
# Several values for one entry are separate records, joined by “and”; a condition that tells them apart may be missing. Identical values can stand only once. Inconclusive results are not listed. Entries that show only a call come without a potency. More than one record can exist for a structure, and the calls need not agree. Activity calls are given as the source filed them. Unless noted, the call rests on the fitted dose curve.
# Assays:
# [1] = Nuclear factor erythroid 2-related factor 2/antioxidant responsive element (Nrf2/ARE) small molecule agonists: qHTS cell viability counter screen in human keratinocytes (AID 1919968; active means well fitted curve in the direction sought with a large enough effect in the repeat runs; an effect the other way counts as inactive or inconclusive; further: nearly all actives have a fitted effect of over 55% in size; further: potency means the concentration at half of the fitted maximal effect)
# In short: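 KeratinoSens HaCaT cells, 1,500/well, preincubated 5 h, then exposed to compounds in DMSO for 23 h at 37 C/5% CO2. Viability read as CellTiter-Fluor fluorescence after 1 h, in the same wells as the ARE-luciferase read.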
# [2] = target: KiSS-1 receptor (Homo sapiens) (UniProt Q969F8); assay: Human kisspeptin (KISS1R) small molecule agonists, calcium flux assay in KISS1R-HEK293 cells (AID 1920064; active means well fitted curve in the direction sought with a large enough effect in the repeat runs; an effect the other way counts as inactive or inconclusive)
# Sequence of KiSS-1 receptor (Homo sapiens) (Q969F8 whole entry, looked up): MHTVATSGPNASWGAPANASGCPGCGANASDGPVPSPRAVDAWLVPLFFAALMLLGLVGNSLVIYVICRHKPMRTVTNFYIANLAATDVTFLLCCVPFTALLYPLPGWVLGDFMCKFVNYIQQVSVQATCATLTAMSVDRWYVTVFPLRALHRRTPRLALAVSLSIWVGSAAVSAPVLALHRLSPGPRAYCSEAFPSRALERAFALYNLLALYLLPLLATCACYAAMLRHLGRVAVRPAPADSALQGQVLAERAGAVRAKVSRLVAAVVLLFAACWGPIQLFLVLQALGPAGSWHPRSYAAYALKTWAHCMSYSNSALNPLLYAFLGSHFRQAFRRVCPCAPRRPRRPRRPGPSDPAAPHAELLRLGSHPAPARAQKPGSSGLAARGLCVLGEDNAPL
# In short: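 HEK293 cells stably expressing human KISS1R were loaded with calcium dye for 1 h at 37 C, then given compound; fluorescence (Ex/Em 480/540) was read kinetically for 3 min. Fifteen concentrations, triplicate.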
# [3] = G protein-coupled receptor (GPCR) small molecule agonists, calcium flux assay: HEK293 wild type cell line counter screen (AID 1920065)
# In short: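 Wild-type HEK293 cells plated 18 h, loaded with calcium dye 1 h at 37 C, then compounds added in agonist mode (ATP as positive control). Kinetic fluorescence Ex/Em 480/540 recorded 3 min at 1 sec intervals; 15 concentrations, triplicate.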
# [4] = p53 small molecule agonists, cell-based qHTS assay with human liver microsomes (AID 1963577)
# In short: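 p53RE-bla cells, 4,000/well, compound added after 5 h, with human liver microsomes 0.5 mg/mL and NADPH 0.5 mg/mL final; 16 h at 37 C, then LiveBLAzer 2 h RT, fluorescence.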
# [5] = p53 small molecule agonists, cell-based qHTS assay with rat liver microsomes (AID 1963578)
# In short: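 p53RE-bla cells, 4,000/well, pre-incubated 5 h, then given compounds plus rat liver microsomes (0.5 mg/mL final) and NADPH (0.5 mg/mL final). Incubation 16 h at 37 C; beta-lactamase reporter read by LiveBLAzer fluorescence after 2 h at room temperature.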
# [6] = p53 small molecule agonists, cell-based qHTS assay with human liver microsomes: qHTS cell viability counter screen (AID 1963579); further: nearly all actives have a fitted effect of over 45% in size; further: potency means the concentration at half of the fitted maximal effect
# In short: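 p53RE-bla cells, 4,000/well, dosed 5 hours after plating, with human liver microsomes (0.5 mg/mL final) plus NADPH (0.5 mg/mL final), 16 hours at 37 C. Viability read as CellTiter-Glo luminescence after 30 min at room temperature.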
# [7] = p53 small molecule agonists, cell-based qHTS assay with rat liver microsomes: qHTS cell viability counter screen (AID 1963580); further: nearly all actives have a fitted effect of over 45% in size; further: potency means the concentration at half of the fitted maximal effect
# In short: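 HCT-116 p53RE-bla, 4,000 cells/well, 5 h pre-incubation; cpd + rat liver microsomes 0.5 mg/mL + NADPH 0.5 mg/mL (final); 16 h, 37 C; CellTiter-Glo, 30 min RT; luminescence.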
# [8] = p53 small molecule agonists, cell-based qHTS assay: qHTS cell viability counter screen (AID 1963581); further: nearly all actives have a fitted effect of over 45% in size
# In short: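 p53RE-bla HCT-116 cells, compounds added 5 h after plating and incubated 16 h at 37 C. Cytotoxicity measured in the same wells as intracellular ATP by CellTiter-Glo luminescence after 30 min at room temperature.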
# [9] = p53 small molecule agonists, cell-based qHTS assay (AID 1963582; active means well fitted activation curve with a large enough effect in the signal ratio in the repeat runs, not every such curve was filed as active; the % refers to the signal ratio)
# In short: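 p53RE-bla reporter cells, compounds added in DMSO after 5 h plating, incubated 16 h at 37 C. Beta-lactamase read via 2 h room-temperature LiveBLAzer B/G FRET substrate, fluorescence intensity.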
# [10] = target: 5-hydroxytryptamine receptor 2A (Homo sapiens) (UniProt P28223); assay: 5-hydroxytryptamine receptor 2A (HTR2A) small molecule antagonists, cell-based qHTS assay (AID 1963586); further: nearly all actives have a fitted effect of over 45% in size
# Sequence of 5-hydroxytryptamine receptor 2A (Homo sapiens) (P28223 whole entry, looked up): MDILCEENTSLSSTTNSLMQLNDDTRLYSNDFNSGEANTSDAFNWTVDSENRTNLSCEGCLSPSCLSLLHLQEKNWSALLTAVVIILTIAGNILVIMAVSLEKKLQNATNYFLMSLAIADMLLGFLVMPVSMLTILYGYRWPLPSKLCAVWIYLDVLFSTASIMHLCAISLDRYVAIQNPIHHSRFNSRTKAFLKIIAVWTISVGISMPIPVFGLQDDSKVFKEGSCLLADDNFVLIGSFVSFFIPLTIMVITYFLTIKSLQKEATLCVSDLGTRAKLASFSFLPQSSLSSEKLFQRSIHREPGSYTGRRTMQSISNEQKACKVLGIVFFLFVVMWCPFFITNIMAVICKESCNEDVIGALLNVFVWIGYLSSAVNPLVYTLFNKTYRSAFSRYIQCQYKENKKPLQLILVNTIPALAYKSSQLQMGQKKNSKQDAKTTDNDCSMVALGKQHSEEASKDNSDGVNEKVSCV
# In short: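 Antagonist-mode intracellular calcium assay: DOI (4 nM) added after 5 min compound pre-incubation at room temperature to dye-loaded HTR2A-CHO cells. Fluorescence followed for 3 min, sampled every second.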
# [11] = target: 5-hydroxytryptamine receptor 2A (Homo sapiens) (UniProt P28223); assay: 5-hydroxytryptamine receptor 2A (HTR2A) small molecule agonists, cell-based qHTS assay (AID 1963587); further: nearly all actives have a fitted effect of over 30% in size; further: potency means the concentration at half of the fitted maximal effect
# In short: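 Kinetic calcium-flux fluorescence (2 min, 1 sec intervals) after compound addition in agonist mode. HTR2A-CHO cells were cultured 18 h, then dye-loaded 1 h at 37 C.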
# [12] = target: Muscarinic acetylcholine receptor M1 (Homo sapiens) (UniProt P11229); assay: Cholinergic receptor muscarinic 1 (CHRM1) small molecule antagonists, cell-based qHTS assay (AID 1963588); further: nearly all actives have a fitted effect of over 40% in size; further: potency means the concentration at half of the fitted maximal effect
# Sequence of Muscarinic acetylcholine receptor M1 (Homo sapiens) (P11229 whole entry, looked up): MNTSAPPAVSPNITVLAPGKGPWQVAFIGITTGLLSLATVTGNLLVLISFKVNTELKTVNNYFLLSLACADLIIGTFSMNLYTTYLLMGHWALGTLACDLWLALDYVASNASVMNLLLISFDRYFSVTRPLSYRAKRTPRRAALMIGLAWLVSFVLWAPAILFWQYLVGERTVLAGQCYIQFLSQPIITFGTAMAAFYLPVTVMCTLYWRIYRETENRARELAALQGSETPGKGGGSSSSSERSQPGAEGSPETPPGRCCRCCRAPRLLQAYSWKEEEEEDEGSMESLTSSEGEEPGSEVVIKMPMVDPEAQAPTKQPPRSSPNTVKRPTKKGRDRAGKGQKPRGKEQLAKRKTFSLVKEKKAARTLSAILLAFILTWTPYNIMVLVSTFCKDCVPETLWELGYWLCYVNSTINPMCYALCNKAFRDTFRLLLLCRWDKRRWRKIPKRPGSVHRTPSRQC
# In short: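 CHRM1-CHO calcium-flux assay, antagonist mode. Cells were seeded 18 h, dye-loaded 1 h at 37 C and given compound for 5 min at RT, then acetylcholine was added at 50nM. FDSS fluorescence was read 3 min; 15 concentrations, three runs.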
# [13] = target: Muscarinic acetylcholine receptor M1 (Homo sapiens) (UniProt P11229); assay: Cholinergic receptor muscarinic 1 (CHRM1) small molecule agonists, cell-based qHTS assay (AID 1963589); further: nearly all actives have a fitted effect of over 35% in size
# In short: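 CHO cells stably expressing human CHRM1 were loaded with calcium dye for 1 h at 37 C, then compound was added in agonist mode. Intracellular calcium fluorescence was followed kinetically at 1 s intervals. Fifteen concentrations were tested in three independent runs.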
# [14] = cAMP Responsive Elements (CRE) small molecule agonists, cell-based qHTS assay (AID 1963590)
# In short: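 CRE-bla HEK 293T cells, 2,000/well in DMEM with 10% dialyzed FBS and 25 mM HEPES, pre-incubated 18 h at 37 C, then exposed to compound 3 h at 37 C. Beta-lactamase reporter read with LiveBLAzer B/G FRET substrate after 2 h at room temperature.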
# [15] = cAMP Responsive Elements (CRE) small molecule antagonists, cell-based qHTS assay (AID 1963591; active means well fitted inhibition curve with a large enough effect in the signal ratio in the repeat runs, not every such curve was filed as active; the % refers to the signal ratio)
# In short: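 CRE-bla HEK293T cells plated 18 h, then given compound plus NKH477 at 0.25 uM final for 3 h at 37C. Beta-lactamase reporter read with LiveBLAzer B/G FRET substrate after 2 h at room temperature.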
# [16] = target: Beta-2 adrenergic receptor (Homo sapiens) (UniProt P07550); assay: Adrenergic beta2 receptor (ADRB2) small molecule antagonists, cell-based qHTS assay (AID 1963592); further: series mostly up to about 92 µM; nearly all actives have a fitted effect of over 50% in size
# Sequence of Beta-2 adrenergic receptor (Homo sapiens) (P07550 whole entry, looked up): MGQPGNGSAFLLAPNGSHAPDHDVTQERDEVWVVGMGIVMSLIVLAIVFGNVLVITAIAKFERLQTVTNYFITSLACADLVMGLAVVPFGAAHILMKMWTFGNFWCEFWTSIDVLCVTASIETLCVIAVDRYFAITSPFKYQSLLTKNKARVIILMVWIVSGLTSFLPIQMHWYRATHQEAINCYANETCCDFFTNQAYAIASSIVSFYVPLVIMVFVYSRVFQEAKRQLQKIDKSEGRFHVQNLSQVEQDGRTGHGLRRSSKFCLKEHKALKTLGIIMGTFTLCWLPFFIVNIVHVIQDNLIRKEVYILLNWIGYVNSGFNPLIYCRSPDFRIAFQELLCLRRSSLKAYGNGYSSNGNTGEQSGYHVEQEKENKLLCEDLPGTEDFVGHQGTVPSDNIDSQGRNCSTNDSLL
# In short: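 Cells (CHO, stable ADRB2 overexpression) incubated 18-20hr at 37C; compounds added from DMSO; agonist mix (1nM isoproterenol, 100uM IBMX, 25uM Ro-20-1724) added; 0.5hr RT; d2-cAMP and anti-cAMP-cryptate added; 1hr RT; 665/615 nm read.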
# [17] = target: D(2) dopamine receptor (Homo sapiens) (UniProt P14416); assay: Dopamine D2 receptor (DRD2) small molecule agonists, cell-based qHTS assay (AID 1963594); further: nearly all actives have a fitted effect of over 35% in size
# Sequence of D(2) dopamine receptor (Homo sapiens) (P14416 whole entry, looked up): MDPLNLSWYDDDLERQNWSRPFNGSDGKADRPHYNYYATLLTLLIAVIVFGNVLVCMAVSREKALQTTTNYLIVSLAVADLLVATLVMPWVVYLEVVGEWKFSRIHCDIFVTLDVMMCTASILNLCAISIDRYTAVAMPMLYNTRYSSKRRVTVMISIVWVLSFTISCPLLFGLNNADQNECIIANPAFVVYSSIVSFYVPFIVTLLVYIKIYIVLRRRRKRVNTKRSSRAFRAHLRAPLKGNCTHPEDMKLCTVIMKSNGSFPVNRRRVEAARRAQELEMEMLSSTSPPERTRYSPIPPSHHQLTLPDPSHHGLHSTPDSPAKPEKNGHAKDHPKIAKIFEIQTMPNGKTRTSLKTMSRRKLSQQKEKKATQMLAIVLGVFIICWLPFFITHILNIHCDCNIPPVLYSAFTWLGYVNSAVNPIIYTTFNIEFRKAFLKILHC
# In short: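 cAMP accumulation in DRD2-HEK293 cells measured by HTRF after 1 h detection; compounds added 10 min before NKH477 (200nM […]) forskolin-analogue stimulation, 30 min at room temperature, with Ro20-1724 present at 0.1 mM final.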
# [18] = target: D(2) dopamine receptor (Homo sapiens) (UniProt P14416); assay: Dopamine D2 receptor (DRD2) small molecule antagonists, cell-based qHTS assay (AID 1963595; active means well fitted inhibition curve with a large enough effect in the signal ratio in the repeat runs, with a control signal flat; the % refers to the signal ratio)
# In short: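 Cells were plated and grown for 24 h at 37 °C. Ro20-1724 (0.1 mM final) went in first, then compound for 10 min. NKH477 (200 nM) with quinpirole (12 nM) followed for 30 min at RT, then HTRF detection reagents for 1 h.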
# [19] = target: Beta-2 adrenergic receptor (Homo sapiens) (UniProt P07550); assay: Adrenergic beta2 receptor (ADRB2) small molecule agonists, cell-based qHTS assay (AID 1963593);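 further: CHO cells stably overexpressing human ADRB2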
# In short: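 CHO cells stably over-expressing ADRB2 were plated overnight at 37C, then dosed with compounds plus a stimulation mix containing 100uM IBMX and 25uM Ro-20-1724 for 0.5hr at room temperature. cAMP was measured by HTRF competition, 1hr.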
SMILES,Potency [1],Potency [2],Potency [3],Potency [4],Potency [5],Potency [6],Potency [7],Potency [8],Potency [9],Potency [10],Potency [11],Potency [12],Potency [13],Potency [14],Potency [15],Potency [16],Potency [17],Potency [18],Potency [19]
Clc1ccc(C2(Cn3cncn3)OCCO2)c(Cl)c1,inactive,inactive,inactive,inactive,inactive,inactive,inactive,inactive,inactive,inactive,inactive,inactive,inactive,inactive,inactive,inactive,inactive,,
O=C1C2(Cl)C3(Cl)C4(Cl)C(Cl)(Cl)C5(Cl)C3(Cl)C1(Cl)C5(Cl)C24Cl (stereo not given),19 µM (active) and 29.3 µM (active),inactive,inactive,inactive,inactive,31.9 µM (active) and inactive,45 µM (active),,,,54 µM (active) and 46.9 µM (active),29.3 µM (active) and 20.2 µM (active),,,,inactive,inactive,,
ClCc1ccccc1CCl,inactive,inactive,inactive,inactive,inactive,inactive,inactive,,inactive,inactive,inactive,inactive,,inactive,inactive,inactive,inactive,inactive,
O=P1(N(CCCl)CCCl)NCCCO1 (stereo not given),inactive,inactive,inactive,inactive,inactive,inactive,inactive,inactive,inactive,,,,,inactive,inactive,inactive,inactive,inactive,inactive
CC(C)(C)OOC(C)(C)CCC(C)(C)OOC(C)(C)C,inactive,inactive,inactive,inactive,inactive,inactive,inactive,inactive,inactive,inactive,inactive,inactive,inactive,inactive,inactive,inactive,,inactive,inactive
CCC(C)c1cc([N+](=O)[O-])cc([N+](=O)[O-])c1O (stereo not given),inactive and 17.2 µM (active),inactive,inactive,inactive,inactive,inactive,inactive,,inactive,inactive,inactive,inactive,,,inactive,inactive,inactive,inactive,
O=S(=O)(c1ccccc1)c1ccccc1,inactive,inactive,inactive,inactive,inactive,inactive,inactive,,inactive,inactive,,inactive,inactive,,inactive,inactive,,inactive,inactive
CCN(CC)Cc1nccn1-c1ccc([N+](=O)[O-])cc1C(=O)c1ccccc1Cl,inactive,inactive,inactive,inactive,inactive,inactive,inactive,inactive,inactive,inactive,,inactive,inactive,inactive,inactive,inactive,inactive,inactive,inactive
